This is a sample that favours compounds with a hit; in the whole collection about 2% have one here.
eIF4E-4G inh = eIF4E/eIF4G interaction inhibition in translation initiation; 0.37% of 220,000 active; inhibition, % at 21.7 µM; P63073+Q04637; TR-FRET eIF4E-eIF4GI(517-606) binding, 2 h;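 active = inhibition above about 30%, limit read from the data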;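 note: 0% = full FRET control wells and 100% = background wells lacking eIF4GI fragment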
Autophagy mod = modulators of autophagy; AID 463193; MEF GFP-LC3 puncta imaging; test concentration mostly 10 µM; 0.98% of 190,000 active; calls only at 10 µM (by protocol);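 active = percentage of spot-positive cells more than 3 SD above its plate mean, without a fluorescence outlier flag or 80% toxicity; inconclusive = no clear call, values can overlap the other calls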;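 note: spot-positive cell cutoff set from DMSO-treated cells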
Insulin prom up = MIN6 insulin promoter up-regulation. MIN6 insulin promoter-GFP reporter, high-content imaging; hits give high values. z-score at 5 µM. 0.3% of 190,000 active. AID 1625;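 active = z-score above 3 at 5 µM with at least 500 cells counted in the well; inconclusive = wells under 500 cells, flagged as cytotoxic or low count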
INS promoter inh = TRM-6 insulin promoter activity inhibition; AID 1273; TRM-6 cells (human fetal islet line), insulin promoter-eGFP reporter, imaging; reporter expression induced with tamoxifen; inhibition, % at 2 µM; 0.9% of 130,000 active;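 active = inhibition above the mean plus 3 SD, with well images judged a real hit on visual review, cut at about 60% in these data, passing the limit was not always enough; inconclusive = inhibition over the cutoff but images rejected on review; inactive = inhibition not above the cutoff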
PERK inh = human PERK inhibition, primary cell-based screen | Q9NZJ5 | CHO PERK-DD fusion, SEAP luminescence translation reporter | inhibition, % at 5.6 µM | 0.17% of 220,000 active | AID 1416;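 active = inhibition above the mean inhibition of all tested compounds plus 3 SD, set separately per screening campaign, cut at about 2.9% in these data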;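 note: PERK kinase domain activated by AP20187 dimerizer at 100 nM; 0% = DMSO with dimerizer and 100% = rapamycin at 8.4 µM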
Target sequence (Q9NZJ5 whole entry, looked up, the tested form may be a part): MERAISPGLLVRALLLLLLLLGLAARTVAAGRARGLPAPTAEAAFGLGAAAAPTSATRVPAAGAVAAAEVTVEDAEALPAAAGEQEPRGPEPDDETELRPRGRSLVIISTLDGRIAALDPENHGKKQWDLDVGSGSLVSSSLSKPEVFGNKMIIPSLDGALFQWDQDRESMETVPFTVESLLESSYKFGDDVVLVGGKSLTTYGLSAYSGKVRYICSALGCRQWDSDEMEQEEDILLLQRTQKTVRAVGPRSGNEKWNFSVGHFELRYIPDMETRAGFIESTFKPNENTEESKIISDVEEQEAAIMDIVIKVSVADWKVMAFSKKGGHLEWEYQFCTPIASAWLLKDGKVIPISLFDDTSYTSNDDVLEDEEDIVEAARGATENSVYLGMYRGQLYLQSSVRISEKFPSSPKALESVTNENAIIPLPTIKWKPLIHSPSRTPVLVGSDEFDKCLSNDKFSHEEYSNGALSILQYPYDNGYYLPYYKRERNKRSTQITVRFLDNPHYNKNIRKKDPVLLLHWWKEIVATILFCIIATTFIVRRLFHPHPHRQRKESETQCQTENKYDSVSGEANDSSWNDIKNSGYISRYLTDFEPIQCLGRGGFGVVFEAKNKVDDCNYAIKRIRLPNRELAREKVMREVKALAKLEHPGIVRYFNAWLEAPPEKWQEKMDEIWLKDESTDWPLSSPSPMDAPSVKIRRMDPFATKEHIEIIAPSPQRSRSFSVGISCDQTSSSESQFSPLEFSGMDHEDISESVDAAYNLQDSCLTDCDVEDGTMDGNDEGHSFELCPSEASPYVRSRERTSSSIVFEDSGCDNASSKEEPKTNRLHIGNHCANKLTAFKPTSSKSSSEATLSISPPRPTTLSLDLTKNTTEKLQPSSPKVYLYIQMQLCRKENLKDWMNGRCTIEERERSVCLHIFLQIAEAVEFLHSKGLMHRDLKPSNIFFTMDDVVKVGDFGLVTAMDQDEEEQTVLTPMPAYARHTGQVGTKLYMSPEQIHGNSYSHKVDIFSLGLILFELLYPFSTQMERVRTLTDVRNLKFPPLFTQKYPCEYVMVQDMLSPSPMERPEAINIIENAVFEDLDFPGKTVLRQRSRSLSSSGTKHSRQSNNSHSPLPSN
* marks the source's active call; other numbers are inactive results; i = inactive; ? = inconclusive; / = no result shown; + = active, no number; [ ] = another dose, or the depositor's remark.

SMILES	eIF4E-4G inh	Autophagy mod	Insulin prom up	INS promoter inh	PERK inh
Cc1cccc(-c2cc3nc4c(c(NCc5ccco5)n3n2)CCCC4)c1	-4.9	i	-1.63	/	-0.1
O=C1C(c2ccncc2)N(CCC2=CCCCC2)C(=O)CN1C1CCCCC1 (centres undefined)	3.7	i	0.01	/	-1.1
Cc1ccc(-c2cc(N)n(-c3ccc(F)cc3)n2)cc1	-1.1	i	-0.32	/	3.4*
CCCCNc1nc(N)nc(-c2cc(Cl)ccc2O)n1	-2.3	i	-0.39	15.4	1.0
O=C1CSC(=S)N1/N=C/c1ccc(O)c(O)c1O	84.4*	/	0.15	/	0.2
Cn1cc(Cl)c(-c2n[nH]c(=S)n2-c2ccccc2)n1	2.2	i	0.2	30.8	3.3*
COc1ccc(CN2CN(S(=O)(=O)c3cccs3)c3nc4ccccc4nc32)cc1	6.2	/	-0.09	/	-0.8
COc1ccc(OC)c(C(=O)CSc2nnc(Cc3cccs3)n2CCc2ccccc2)c1	-30.6	i	0.15	2.8	-0.6
Cc1ccc(S(=O)(=O)Nc2ccc(=O)n(Cc3ccc(Cl)c(Cl)c3)c2)cc1	2.0	i	3.26*	-23.3	0.0
COc1ccc(CCN2CC(C(=O)Nc3cccc(C(C)=O)c3)CC2=O)cc1OC (centres undefined)	4.4	+	0.09	/	1.1
CN(C)C(=O)C12CCC(C)(c3nc4ccccc4nc31)C2(C)C (centres undefined)	5.5	i	3.42*	36.8	0.2
CCN(CC)S(=O)(=O)c1cc([N+](=O)[O-])ccc1N=Nc1c(O)[nH]c2ccccc12	4.2	+	/	14.3	0.7
CC(=O)Cn1nnc2sc3c(c2c1=O)CCC(C(C)(C)C)C3 (centres undefined)	-0.2	i	-1.22	/	0.8
Cc1ccc(C)c(S(=O)(=O)NCc2ccc(C(=O)NCc3ccccn3)cc2)c1	3.6	i	0.14	25.7	0.1
Cc1ccc(S(=O)(=O)NCC(=O)N(CC(=O)NCC2CCCO2)C2CCCC2)cc1 (centres undefined)	91.3*[fluorescence artefact?]	i	/	-61.3	0.6
CC(O)CNCCCOc1ccc(Cl)cc1C(C)(C)C (centres undefined)	1.9	i	-0.49	/	-0.1
Cc1cc2occ(CC(=O)NC3=NCCS3)c2cc1C(C)C	-1.8	+	/	/	0.3
Cc1ccc(S(=O)(=O)NC(=O)NN2CCCCCC2)cc1	-1.7	+	/	4.8	1.2
NC1=NC(c2ccc(Cl)cc2)C(C(=O)c2ccccc2)N1 (centres undefined)	-4.0	/	-0.08	/	1.7
O=C(Nc1ccc2nc(-c3ccccc3)[nH]c2c1)c1cccs1	-4.5	i	/	76.7*	-2.3
Cc1nc(-n2[nH]c3c(c2=O)CCCC3)[nH]c(=O)c1Cc1ccccc1	-7.2	+	/	3.6	-1.4
CC1(c2ccc(OC(F)F)cc2)NC(=O)N(/N=C/c2c(O)ccc3ccccc23)C1=O (centres undefined)	-2.9	i	-0.05	-15.4	-0.1
CCOc1ccc(C(=O)N2CCN=C2SC)cc1OCC	4.9	+	0.37	/	1.4
CCC/C(O)=C1\C(=O)CC(c2ccccc2)CC1=NC(C)C(=O)O (centres undefined)	-0.9	i	0.16	17.9	0.8
CCN(CC(=O)Nc1ccc(C)c(F)c1)CC(=O)NC(C)(C)C	2.8	i	-0.39	/	-0.8
SMILES	eIF4E-4G inh	Autophagy mod	Insulin prom up	INS promoter inh	PERK inh
COc1ccc(C(=O)NCc2cc(C)nc3ccccc23)cc1OC	-0.8	i	-0.09	100.0*	0.3
O=C(CCC1CCCC1)N1CCC(N2CCN(c3ccccc3)CC2)CC1	-8.4	i	/	/	-1.1
CCOC(=O)c1cnn(-c2cc(Oc3ccccc3C)ncn2)c1N	-1.2	i	-0.58	9.9	1.2
COc1ccc2nc(NC(=O)CSc3nc(C)cc(=O)[nH]3)sc2c1	1.7	i	/	5.5	0.8
Cc1ccc(/C=C2\SC(=S)N(Cc3ccccc3)C2=O)o1	8.3	i	0.13	9.7	1.5
CC(=O)c1sc2nc(-c3cccs3)ccc2c1N	-0.7	i	0.14	-25.0	-0.3
COCCCNc1nc(=S)[nH]c2cc(OC)c(OC)cc12	0.2	i	0.13	/	1.8
Cc1nc(CC(=O)N/N=C/c2ccc(OCC(=O)O)cc2)cs1	-4.7	/	1.34	/	2.2
CCc1ccc2oc(-c3cc(N)cc(C)c3O)nc2c1	-6.7	+	-1.53	-182.3	0.5
O=C(/C=C/c1cccc([N+](=O)[O-])c1)N1CCN(Cc2ccc3c(c2)OCO3)CC1	-0.9	i	/	-61.1	-0.1
C=CCSc1nnc(NC(=O)c2cccc(S(=O)(=O)N3CCOCC3)c2)s1	-1.9	i	3.22*	66.7	0.4

Bioassay records: PubChem, several laboratories
